Source: PubChem BioAssay AID1159580 (chemical genetic matrix, 2015)
“And” between values parts separate entries of the source, which are not always exact repeats. Equal values may be shown once. Among all 5,500 compounds or so, about 2,000 (36%) were called active. Inconclusive results (about 18%) are left out. Rule as the data show it: active = normalized growth mostly below about 0.91 (no sharp cut-off); inconclusive = no clear call, values can overlap the other calls; inactive = mostly above about 0.92. This is one part of the list.

Test: chemical genetic growth profiling, strain panel (AID 1159580);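 also: tested at 20 µM; growth read once vehicle control cultures reached saturation at 30 °C; 1 = growth at the plate median or of vehicle wells; lower values mean less growth of the strain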
Details: S. cerevisiae deletion strains, growth OD

Measured: normalized growth

CCN(CC)CCCC(C)Nc1ccnc2cc(Cl)ccc12 (configuration not stated)
inactive: locus YAL013W, strain DEP1, hits give low values 1.02 and 1.01 | locus YAL021C, strain ccr4, hits give low values 1.04 | locus YAL026C, strain drs2, hits give low values 1.02 | locus YAL030W, strain snc1, hits give low values 1.02 | locus YAL040C, strain CLN3, hits give low values 1.01 | locus YBL061C, strain skt5, hits give low values 1.03 | locus YBR009C, strain hhf1, hits give low values 1.01 | locus YBR021W, strain FUR4, hits give low values 0.976 | locus YBR023C, strain chs3, hits give low values 1.03 | locus YBR171W, strain sec66, hits give low values 1.05 | locus YBR229C, strain ROT2, hits give low values 1.01 | locus YBR231C, strain swc5, hits give low values 1.03 | locus YBR279W, strain paf1, hits give low values 1.02 | locus YCL011C, strain gbp2, hits give low values 1.04 | locus YCL016C, strain dcc1, hits give low values 1.03 | locus YCL029C, strain bik1, hits give low values 1.01 | locus YCL061C, strain MRC1 (second series), hits give low values 1.01 | locus YCL069W, strain vba3, hits give low values 1.03 | locus YCR088W, strain abp1, hits give low values 1.02 | locus YDL005C, strain med2, hits give low values 1.03 | locus YDL035C, strain GPR1, hits give low values 0.995 | locus YDL040C, strain nat1, hits give low values 1.03 | locus YDL074C, strain BRE1, hits give low values 1.04 | locus YDL101C, strain DUN1, hits give low values 1.04 | locus YDL134C, strain PPH21, hits give low values 0.985 | locus YDL185W, strain tfp1, hits give low values 1 | locus YDL192W, strain arf1, hits give low values 1 | locus YDR001C, strain nth1, hits give low values 1.03 | locus YDR069C, strain doa4, hits give low values 0.998 | locus YDR101C, strain arx1, hits give low values 0.993 | locus YDR137W, strain rgp1, hits give low values 1.06 | locus YDR159W, strain sac3, hits give low values 1.06 | locus YDR162C, strain NBP2, hits give low values 1.01 | locus YDR195W, strain ref2 1.07 | locus YDR297W, strain sur2, hits give low values 1.03 | locus YDR318W, strain mcm21, hits give low values 1.02 | locus YDR334W, strain swr1, hits give low values 1.03 | locus YDR335W, strain msn5, hits give low values 1.03 | locus YDR363W, strain ESC2, hits give low values 1.01 | locus YDR388W, hits give low values 1.01 | locus YDR392W, strain spt3, hits give low values 0.937 | locus YDR502C, strain sam2, hits give low values 0.995 | locus YEL003W, strain gim4, hits give low values 1.03 | locus YEL037C, strain rad23, hits give low values 1.03 | locus YEL061C, strain CIN8 (second series), hits give low values 1.03 | locus YEL061C, strain CIN8, hits give low values 1.01 | locus YER002W, strain NOP16, hits give low values 0.994 | locus YER015W, strain faa2, hits give low values 1.03 | locus YER016W, strain bim1, hits give low values 1 | locus YER110C, hits give low values 1.02 | locus YER111C, strain swi4, hits give low values 1.04 | locus YER155C, strain BEM2 (second series), hits give low values 0.966 | locus YER155C, strain BEM2, hits give low values 1.01 | locus YER167W, strain BCK2, hits give low values 1.01 | locus YFR010W, strain ubp6, hits give low values 1.03 | locus YGL078C, strain dbp3, hits give low values 1.02 | locus YGL086W, strain mad1, hits give low values 0.996 | locus YGL167C, strain pmr1, hits give low values 1.04 | locus YGL173C, strain kem1, hits give low values 1.04 | locus YGL227W, strain vid30, hits give low values 1.03 | locus YGL240W, strain doc1, hits give low values 1.03 | locus YGL248W, strain PDE1, hits give low values 1.04 | locus YGL253W, strain hxk2, hits give low values 1.01 | locus YGR135W, strain pre9, hits give low values 1.04 | locus YGR252W, strain gcn5, hits give low values 1.02 | locus YHR013C, strain ard1, hits give low values 0.965 | locus YHR027C, strain rpn1, hits give low values 1.03 | locus YHR030C, strain SLT2, hits give low values 1 and 0.96 | locus YHR079C, strain IRE1 (second series), hits give low values 1.01 | locus YHR079C, strain IRE1, hits give low values 0.961 | locus YHR094C, strain hxt1, hits give low values 1.01 | locus YHR129C, strain ARP1, hits give low values 1.02 | locus YHR142W, strain chs7, hits give low values 1.04 | locus YHR200W, strain rpn10, hits give low values 1.01 | locus YIL066C, strain RNR3, hits give low values 1.02 | locus YIL073C, strain SPO22, hits give low values 1.01 | locus YIL125W, strain kgd1, hits give low values 1 | locus YIR030C, strain dcg1, hits give low values 1 | locus YJL092W, strain hpr5, hits give low values 1.02 | locus YJL095W, strain BCK1 (second series), hits give low values 1.03 | locus YJL095W, strain BCK1, hits give low values 1.07 and 0.962 | locus YJL115W, strain asf1, hits give low values 1.05 | locus YJL129C, strain trk1, hits give low values 1.02 | locus YJL134W, strain LCB3, hits give low values 1.01 | locus YJL154C, strain vps35, hits give low values 1.02 | locus YJL164C, strain tpk1, hits give low values 1.02 | locus YJL166W, strain qcr8, hits give low values 1 | locus YJL168C, strain set2, hits give low values 1.01 | locus YJL187C, strain SWE1 (second series), hits give low values 1.05 | locus YJL187C, strain SWE1, hits give low values 1.03 | locus YJR043C, strain POL32, hits give low values 0.981 | locus YJR066W, strain TOR1, hits give low values 0.979
